Test results as given in the supplement of paper PMC10849652.
Of roughly 7,900 targets only a part is listed; those with a hit were picked by preference. About 0.6% of all pairs of compound and target were hits.

compound: c1cn2cc(-c3ccc4cn[nH]c4c3)nc(Nc3ccc(N4CCOCC4)cc3)c2n1 [entospletinib]; experiment: log2 fold change, soluble protein after heating vs DMSO (PISA); higher = thermal stabilisation; K562 cells, 10 uM, 30 min; active = over 0.2 and 3.5 SD of the protein, either way, in both replicates (recomputed)
Summary of the method: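 Thermal stability values are relative to control samples and come from duplicates. They are expressed as log2 fold changes. For measurement, K562 cells (2×10^6 cells/mL) received 10 μM compound for 30 min, and aliquots were heated for 3 min over 48°C-58°C, pooled, and extracted at 4°C in PBS with 0.5% NP-40. Soluble protein, the supernatant after 21,000xg for 90 min, was quantified by TMTpro 16plex LC-MS/MS with equalised channel sums.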

UniProt Q8NHS3, sequence (Q8NHS3 whole entry, looked up): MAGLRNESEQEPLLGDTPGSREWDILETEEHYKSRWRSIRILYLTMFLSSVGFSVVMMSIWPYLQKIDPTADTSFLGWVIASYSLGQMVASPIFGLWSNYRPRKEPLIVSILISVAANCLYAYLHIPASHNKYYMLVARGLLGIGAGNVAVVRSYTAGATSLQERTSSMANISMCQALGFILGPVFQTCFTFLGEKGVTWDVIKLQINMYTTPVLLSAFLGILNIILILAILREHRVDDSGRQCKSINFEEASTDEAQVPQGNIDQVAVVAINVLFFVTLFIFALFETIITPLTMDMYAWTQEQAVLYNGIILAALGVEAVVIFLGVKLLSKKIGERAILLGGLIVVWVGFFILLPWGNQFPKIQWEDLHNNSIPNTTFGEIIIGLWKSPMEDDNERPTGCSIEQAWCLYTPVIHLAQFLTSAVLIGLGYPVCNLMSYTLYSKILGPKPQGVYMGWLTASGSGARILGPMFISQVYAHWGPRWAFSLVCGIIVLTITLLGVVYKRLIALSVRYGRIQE
UniProt P46734, sequence (P46734 whole entry, looked up): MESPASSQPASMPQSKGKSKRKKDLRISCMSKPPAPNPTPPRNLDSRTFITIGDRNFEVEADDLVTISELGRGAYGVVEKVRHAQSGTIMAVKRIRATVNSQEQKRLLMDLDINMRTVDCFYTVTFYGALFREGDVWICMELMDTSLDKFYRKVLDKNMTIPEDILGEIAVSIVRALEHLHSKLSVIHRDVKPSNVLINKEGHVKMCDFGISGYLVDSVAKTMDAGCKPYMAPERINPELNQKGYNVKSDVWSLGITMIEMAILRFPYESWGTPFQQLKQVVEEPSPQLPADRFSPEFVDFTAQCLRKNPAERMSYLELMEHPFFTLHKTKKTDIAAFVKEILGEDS
UniProt Q6N075, sequence (Q6N075 whole entry, looked up): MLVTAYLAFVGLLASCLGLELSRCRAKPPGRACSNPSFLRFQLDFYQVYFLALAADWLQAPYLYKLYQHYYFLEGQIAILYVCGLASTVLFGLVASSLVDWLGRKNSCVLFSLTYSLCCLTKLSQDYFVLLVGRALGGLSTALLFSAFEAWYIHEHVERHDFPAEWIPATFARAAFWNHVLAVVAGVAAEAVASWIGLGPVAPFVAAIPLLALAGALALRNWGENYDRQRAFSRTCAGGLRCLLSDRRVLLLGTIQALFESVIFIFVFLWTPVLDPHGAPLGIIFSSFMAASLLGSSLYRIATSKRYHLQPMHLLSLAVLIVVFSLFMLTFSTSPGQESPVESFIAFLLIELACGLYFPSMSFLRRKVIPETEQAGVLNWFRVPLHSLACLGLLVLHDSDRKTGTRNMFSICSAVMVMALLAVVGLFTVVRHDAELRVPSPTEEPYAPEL
UniProt Q92615, sequence (Q92615 whole entry, looked up): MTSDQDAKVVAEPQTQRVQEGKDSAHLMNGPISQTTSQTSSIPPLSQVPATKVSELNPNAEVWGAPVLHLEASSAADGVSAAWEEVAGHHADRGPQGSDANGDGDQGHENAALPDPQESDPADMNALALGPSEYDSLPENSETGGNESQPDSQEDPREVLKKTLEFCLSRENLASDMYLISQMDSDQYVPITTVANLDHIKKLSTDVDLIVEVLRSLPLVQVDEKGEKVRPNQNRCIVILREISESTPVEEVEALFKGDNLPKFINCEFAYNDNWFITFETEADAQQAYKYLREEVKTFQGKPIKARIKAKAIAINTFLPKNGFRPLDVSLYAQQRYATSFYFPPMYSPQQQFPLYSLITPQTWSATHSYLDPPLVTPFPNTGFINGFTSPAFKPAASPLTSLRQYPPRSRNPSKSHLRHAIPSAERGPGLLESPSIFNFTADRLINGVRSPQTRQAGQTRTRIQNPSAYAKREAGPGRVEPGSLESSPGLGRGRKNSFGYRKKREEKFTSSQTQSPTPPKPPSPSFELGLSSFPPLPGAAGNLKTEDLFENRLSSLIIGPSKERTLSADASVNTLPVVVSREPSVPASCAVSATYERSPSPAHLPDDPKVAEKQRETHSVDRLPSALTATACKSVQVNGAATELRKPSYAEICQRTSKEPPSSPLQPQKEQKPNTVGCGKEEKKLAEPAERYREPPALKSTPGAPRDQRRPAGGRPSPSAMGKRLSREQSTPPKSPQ
UniProt Q15648, sequence (Q15648 whole entry, looked up): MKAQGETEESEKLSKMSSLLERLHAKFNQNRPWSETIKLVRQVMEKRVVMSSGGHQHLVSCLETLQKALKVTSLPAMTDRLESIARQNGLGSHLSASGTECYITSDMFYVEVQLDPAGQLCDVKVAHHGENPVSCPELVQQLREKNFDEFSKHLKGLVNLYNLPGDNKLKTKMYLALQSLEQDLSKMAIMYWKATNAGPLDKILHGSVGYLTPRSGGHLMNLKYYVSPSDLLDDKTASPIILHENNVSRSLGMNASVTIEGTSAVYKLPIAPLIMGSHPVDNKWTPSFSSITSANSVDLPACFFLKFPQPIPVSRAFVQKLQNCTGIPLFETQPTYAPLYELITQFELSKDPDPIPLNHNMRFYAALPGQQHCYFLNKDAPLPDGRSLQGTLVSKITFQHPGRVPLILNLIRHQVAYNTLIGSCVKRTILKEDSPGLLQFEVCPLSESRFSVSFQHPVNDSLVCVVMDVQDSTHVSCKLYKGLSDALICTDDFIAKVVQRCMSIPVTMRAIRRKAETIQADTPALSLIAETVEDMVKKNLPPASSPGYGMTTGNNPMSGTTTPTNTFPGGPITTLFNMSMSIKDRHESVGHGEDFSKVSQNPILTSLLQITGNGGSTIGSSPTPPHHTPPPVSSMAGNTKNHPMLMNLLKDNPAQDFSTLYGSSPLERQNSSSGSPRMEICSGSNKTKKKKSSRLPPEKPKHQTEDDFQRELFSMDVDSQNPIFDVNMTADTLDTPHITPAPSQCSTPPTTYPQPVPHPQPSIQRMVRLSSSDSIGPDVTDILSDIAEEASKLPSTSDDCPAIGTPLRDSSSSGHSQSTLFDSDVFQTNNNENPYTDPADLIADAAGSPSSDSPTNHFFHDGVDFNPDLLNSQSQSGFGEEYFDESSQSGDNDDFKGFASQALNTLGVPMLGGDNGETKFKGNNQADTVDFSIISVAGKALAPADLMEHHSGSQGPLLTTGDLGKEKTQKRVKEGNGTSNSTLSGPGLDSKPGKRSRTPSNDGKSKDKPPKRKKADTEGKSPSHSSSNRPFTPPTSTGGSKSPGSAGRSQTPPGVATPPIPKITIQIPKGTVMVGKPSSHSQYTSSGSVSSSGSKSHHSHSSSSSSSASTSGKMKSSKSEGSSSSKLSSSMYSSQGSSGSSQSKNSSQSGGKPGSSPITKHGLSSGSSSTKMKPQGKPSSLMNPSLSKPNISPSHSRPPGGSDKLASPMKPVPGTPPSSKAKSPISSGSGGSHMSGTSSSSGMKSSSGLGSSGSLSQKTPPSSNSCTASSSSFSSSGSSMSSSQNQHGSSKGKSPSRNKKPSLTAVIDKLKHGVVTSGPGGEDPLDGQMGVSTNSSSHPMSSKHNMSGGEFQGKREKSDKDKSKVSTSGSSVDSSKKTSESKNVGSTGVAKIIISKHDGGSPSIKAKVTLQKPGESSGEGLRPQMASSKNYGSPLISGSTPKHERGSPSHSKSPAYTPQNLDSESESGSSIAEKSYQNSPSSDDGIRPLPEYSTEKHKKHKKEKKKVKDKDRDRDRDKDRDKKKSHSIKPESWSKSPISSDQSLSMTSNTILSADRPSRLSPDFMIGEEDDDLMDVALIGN
UniProt Q8IVT5, sequence (Q8IVT5 whole entry, looked up): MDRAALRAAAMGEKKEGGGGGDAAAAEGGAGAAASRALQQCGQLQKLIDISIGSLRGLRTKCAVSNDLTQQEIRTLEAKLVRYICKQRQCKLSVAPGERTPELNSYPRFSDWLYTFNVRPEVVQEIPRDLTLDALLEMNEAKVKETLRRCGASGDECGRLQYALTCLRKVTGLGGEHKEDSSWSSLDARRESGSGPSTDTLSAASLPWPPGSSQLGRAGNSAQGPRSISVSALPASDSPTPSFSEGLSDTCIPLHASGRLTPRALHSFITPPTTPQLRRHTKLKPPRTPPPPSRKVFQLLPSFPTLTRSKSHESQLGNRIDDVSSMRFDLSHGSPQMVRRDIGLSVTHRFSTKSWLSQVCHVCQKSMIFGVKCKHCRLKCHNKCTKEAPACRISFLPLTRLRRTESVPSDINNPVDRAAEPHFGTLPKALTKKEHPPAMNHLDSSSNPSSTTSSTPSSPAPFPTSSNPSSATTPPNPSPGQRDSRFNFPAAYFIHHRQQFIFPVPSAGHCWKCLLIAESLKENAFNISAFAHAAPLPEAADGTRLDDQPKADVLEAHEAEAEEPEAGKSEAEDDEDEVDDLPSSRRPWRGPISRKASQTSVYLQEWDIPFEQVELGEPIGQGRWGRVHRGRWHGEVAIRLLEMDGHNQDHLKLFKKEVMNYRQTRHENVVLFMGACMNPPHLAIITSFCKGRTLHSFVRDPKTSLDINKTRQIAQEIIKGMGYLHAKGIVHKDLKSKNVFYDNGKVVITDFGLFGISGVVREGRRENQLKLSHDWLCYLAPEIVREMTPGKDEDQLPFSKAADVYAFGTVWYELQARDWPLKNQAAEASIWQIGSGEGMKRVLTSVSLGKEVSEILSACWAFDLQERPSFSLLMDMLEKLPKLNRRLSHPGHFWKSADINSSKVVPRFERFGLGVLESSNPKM
UniProt Q9UBF1, sequence (Q9UBF1 whole entry, looked up): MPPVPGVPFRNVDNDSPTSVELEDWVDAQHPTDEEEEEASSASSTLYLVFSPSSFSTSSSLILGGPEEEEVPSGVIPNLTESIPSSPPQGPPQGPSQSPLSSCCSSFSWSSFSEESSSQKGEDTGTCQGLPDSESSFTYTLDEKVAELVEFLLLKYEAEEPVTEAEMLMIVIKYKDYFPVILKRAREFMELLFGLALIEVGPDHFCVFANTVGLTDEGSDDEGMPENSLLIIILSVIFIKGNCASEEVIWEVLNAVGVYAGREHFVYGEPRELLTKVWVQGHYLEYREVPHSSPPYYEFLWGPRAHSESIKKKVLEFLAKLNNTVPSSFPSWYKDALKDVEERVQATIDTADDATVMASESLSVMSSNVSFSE

log2 fold change, inactive:
MEAK7 (UniProt Q6P9B6) -0.06
MASTL (UniProt Q96GX5) -0.014
MFSD5 isoform 2 (UniProt Q6N075) -0.005
IMMP1L (UniProt Q96LU5) -0.172
LRPPRC (UniProt P42704) 0.245
KTN1 (UniProt Q86UP2) -0.043
MFSD8 (UniProt Q8NHS3) 0.053
MAP2K3 isoform 3 (UniProt P46734) 0.013
MAP4K2 (UniProt Q12851) 0.128
LNPK (UniProt Q9C0E8) 0.01
LAMP2 isoform 2 (UniProt P13473) 0.033
LARP4B (UniProt Q92615) 0.063
ME2 (UniProt P23368) 0.008
LTV1 (UniProt Q96GA3) 0.09
KIF21A isoform 4 (UniProt Q7Z4S6) 0.018
MAP4 (UniProt E7EVA0) -0.007
IWS1 (UniProt Q96ST2) 0.159
MAGEA8 (UniProt P43361) 0.125
KSR1 (UniProt Q8IVT5) 0.038
MAPKAPK5 (UniProt Q8IW41) -0.03
LAPTM4B (UniProt Q86VI4) 0.049
KDELR2 (UniProt P33947) 0.101
MAPRE3 (UniProt Q9UPY8) -0.041
LARP7 isoform 3 (UniProt Q4G0J3) 0.006
LIMA1 isoform 4 (UniProt Q9UHB6) -0.119
LPIN3 isoform 2 (UniProt Q9BQK8) 0.08
LEMD2 (UniProt Q8NC56) -0.039
MED1 (UniProt Q15648) 0.019
KLHDC4 (UniProt Q8TBB5) 0.065
MAP3K7 (UniProt O43318) 0.055
MAGEC2 (UniProt Q9UBF1) 0.061
KCTD10 (UniProt Q9H3F6) 0.047
IGFBP2 (UniProt P18065) 0.092
